{
  "source": "PubChem BioAssay (NCATS)",
  "note": "“And” between values parts separate entries of the source, which are not always exact repeats. Equal entries are not always repeated. Inconclusive results are not listed. The source made the active and inactive calls. The call rests on the fitted dose curve; in most records, active means well fitted cell-killing curve with a large enough effect; inconclusive means small, poorly fitted or top-dose-only effect, or effect the other way; inactive means no such curve, though single readings can be large or run the other way. On the % scale 0 is the no-effect control and ±100 the full control effect; potency means the concentration at half of the fitted maximal effect.",
  "data": [
    {"assay": "qHTS of pediatric cancer cell lines to identify multiple opportunities for drug repurposing: Confirmatory screen for LAN-5 cells (AID 1347113); further: nearly all actives have a fitted effect of over 65% in size", "conditions": "LAN-5 neuroblastoma cell viability; series mostly up to 45.9 µM; activity change, negative = cytotoxicity: at the top concentration", "description": "Drug repurposing or repositioning has been offered as a strategy for drug development in oncology programs. This approach has special potential for childhood cancers and other rare or orphan diseases, where the expected return on new drug development has been a disincentive to pharmaceuticals.\nIn this project we exploit the poly-pharmacology of drugs to discover new indications via phenotypic screening of a panel of 19 well-characterized cell lines derived from solid tumors seen in children and adolescents. The goal is to identify approved drugs with previously unrecognized anticancer properties that has the potential to reveal new mechanisms and biological processes involved in carcinogenesis or drug resistance. We employed a titration-based paradigm (quantitative high-throughput screening or qHTS), where all compounds were tested at multiple concentrations for their effect on cell viability. Concentration-response curves (CRCs) were derived directly from the primary screen, and both potency and efficacy values were used to identify compounds with robust bioactivity profiles. We screened the NIH Chemical Genomics Center (NCGC) Pharmaceutical Collection (NPC) and Mechanism Interrogation Plate (MIPE) small molecule collections of approved and investigational compounds against these cell lines; and measured metabolically active cells after 48 hours of compound treatment as a proxy for cell viability.\nAssay Submitter: Nathalia J. Martinez, National Center for Advancing Translational Sciences, National Institutes of Health, Rockville, MD, USA; email: natalia.martinez@nih.gov\n[1] Shen, M et al. Quantitative high-throughput phenotypic screening of pediatric cancer cell lines identifies multiple opportunities for drug repurposing. Oncotarget 2017 Dec 19;9(4):4758-4772. PMID 29435139.\nThe cells were obtained from University of North Carolina (UNC), Pediatric Preclinical Testing Program (PPT), and Coriell Institute (CI).\nqHTS cell viability assay:\nCells were assayed in growth media at a density of 500-1,000 cells/well. Five microliters of cells were dispensed into 1,536-well, white, solid-bottom, TC-treated plates (Greiner Bio One) using a multidrop dispenser and incubated at 37 degrees C, 5% CO2, under a humidified atmosphere for 5 hours. Twenty-three nanoliters of compounds and controls (neutral control DMSO or positive control bortezomib at final concentration of 2.3 µM) were subsequently transferred by Kalypsys pintool. For primary screens, the MIPE collection was tested at 11-point dilutions (final concentrations range from 0.78 nM to 46 µM) and the NPC collection at 8-point dilutions (final concentrations range from 0.59 nM to 46 µM). Compounds tested in follow-up screens were assayed at 11-point dilutions. Cells were incubated for 48 hours, followed by addition of 3 µL of CellTiter-Glo (Promega). After a 15 min incubation at room temperature, samples were analyzed for luminescence intensity using a ViewLux High-throughput CCD imager equipped with clear filters.", "values": [
      {"smiles": "CC[n+]1c(-c2ccccc2)c2cc(N)ccc2c2ccc(N)cc21", "Potency": "928 nM (active)"},
      {"smiles": "CN1[C@@H]2CC[C@H]1CC(OC(=O)c1cc(Cl)cc(Cl)c1)C2", "note": "(stereo partly drawn)", "activity change, negative = cytotoxicity": "-21.9% (inactive)"},
      {"smiles": "COc1ccc2c(C(=O)c3ccc(Cl)cc3)c(C)n(CC(=O)O)c2c1", "activity change, negative = cytotoxicity": "16.7% (inactive)"},
      {"smiles": "C[C@@H]1O[C@@H](O[C@@H]2C=C3CC[C@@H]4[C@H](CC[C@]5(C)[C@@H](c6ccc(=O)oc6)CC[C@]45O)[C@@]3(C)CC2)[C@H](O)[C@H](O)[C@H]1O", "Potency": "58.5 nM (active)"},
      {"smiles": "CCCCCCCCCCCC[N+](C)(C)CCOc1ccccc1", "Potency": "14700 nM (active)"},
      {"smiles": "CCCCCCCCC(=O)NCc1ccc(O)c(OC)c1", "activity change, negative = cytotoxicity": "-32.2% (inactive)"},
      {"smiles": "Cc1ccc([N+](=O)[O-])[c]2c1[O][Hg]2", "Potency": "2930 nM (active)"},
      {"smiles": "C[C@@H]1C[C@@H]([C@H](O)CC2CC(=O)NC(=O)C2)C(=O)[C@@H](C)C1", "Potency": "928 nM (active) and 2.61 µM (active)"},
      {"smiles": "CC1Sc2c(C(=O)O)c(=O)c3cc(F)c(N4CCNCC4)cc3n21", "note": "(stereo not drawn)", "activity change, negative = cytotoxicity": "7.12% (inactive)"},
      {"smiles": "O=C(O)Cc1ccccc1", "activity change, negative = cytotoxicity": "-27.9% (inactive)"},
      {"smiles": "CN(C)C(=S)SSC(=S)N(C)C", "Potency": "185 nM (active)"},
      {"smiles": "ClC1=C(Cl)C2(Cl)C(CBr)CC1(Cl)C2(Cl)Cl", "note": "(stereo not drawn)", "activity change, negative = cytotoxicity": "9.65% (inactive)"},
      {"smiles": "CCc1ccc(C2CCNCC2)cc1", "activity change, negative = cytotoxicity": "14.3% (inactive)"}
    ]}
  ]
}
